PLK1 PBD inh: qHTS for Inhibitors of PLK1-PDB (polo-like kinase 1 - polo-box domain): Primary Screen; Serine/threonine-protein kinase PLK1 (Homo sapiens), P53350; Plk1 PBD binding of FITC phosphopeptide, fluorescence polarization; Potency, µM, without a hit: max response, negative = inhibition, hits mostly inhibitors; 360,000 tested, 2.8% active; AID 720504, 2013; note: series mostly up to about 57 µM; nearly all actives have a fitted effect of over 65% in size
TDP1 cell CPT: qHTS for Inhibitors of human tyrosyl-DNA phosphodiesterase 1 (TDP1): qHTS in cells in presence of CPT. chicken DT40 Tdp1-/-;hTDP1 cells + 20 nM CPT, ATP luminescence, 48 h. Potency, µM (top dose mostly 46.2 µM), for inactives: at the highest dose activity change, negative = growth inhibition, usual class: inhibitors. 420,000 tested, 12% active; note: nearly all actives have a fitted effect of over 55% in size
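Chicken DT40 Tdp1-/- cells complemented with human TDP1, 400 cells/well, exposed to compounds plus 20 nM camptothecin for at least 48 h at 37 C; viability read as ATP content by CellTiter-Glo luminescence.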
KAT2A inh: qHTS Assay for Inhibitors of GCN5L2. Histone acetyltransferase KAT2A (Homo sapiens), Q92830. 390,000 tested, 0.21% active. AID 504327, 2011. GCN5L2 HAT assay, ThioGlo1 CoA-SH fluorescence. Potency, µM (doses to about 58.9 µM), without a hit: at the top dose activity change, negative = inhibition, hits mostly inhibitors
Target sequence (Q92830 whole entry, looked up): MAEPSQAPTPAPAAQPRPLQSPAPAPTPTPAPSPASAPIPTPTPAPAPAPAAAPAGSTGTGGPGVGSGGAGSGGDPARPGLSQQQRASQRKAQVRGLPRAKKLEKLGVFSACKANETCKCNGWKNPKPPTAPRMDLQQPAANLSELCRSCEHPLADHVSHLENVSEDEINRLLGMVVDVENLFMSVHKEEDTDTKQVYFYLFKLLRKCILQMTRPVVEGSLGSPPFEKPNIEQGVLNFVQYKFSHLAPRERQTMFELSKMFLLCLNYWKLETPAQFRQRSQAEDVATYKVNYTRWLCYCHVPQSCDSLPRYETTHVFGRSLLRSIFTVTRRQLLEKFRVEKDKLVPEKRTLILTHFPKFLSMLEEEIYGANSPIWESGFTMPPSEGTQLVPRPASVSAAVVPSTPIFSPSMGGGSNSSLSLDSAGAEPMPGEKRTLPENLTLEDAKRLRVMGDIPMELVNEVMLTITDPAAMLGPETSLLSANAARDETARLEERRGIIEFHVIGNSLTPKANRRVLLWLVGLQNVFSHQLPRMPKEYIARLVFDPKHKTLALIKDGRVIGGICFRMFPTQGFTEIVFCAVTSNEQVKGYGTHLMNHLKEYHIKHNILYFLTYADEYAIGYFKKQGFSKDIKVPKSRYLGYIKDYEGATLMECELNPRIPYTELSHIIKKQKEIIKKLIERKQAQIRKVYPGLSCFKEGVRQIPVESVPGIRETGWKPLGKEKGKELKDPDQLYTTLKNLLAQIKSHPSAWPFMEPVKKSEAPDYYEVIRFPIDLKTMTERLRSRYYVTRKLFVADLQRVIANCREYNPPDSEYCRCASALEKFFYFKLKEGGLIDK
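Preincubate 20nM GCN5L2 with compound 15 min, RT → add 50uM ThioGlo1 + 75uM H3(1-25) + 70uM acetyl-CoA → read fluorescence 0 and 20 min. Primary qHTS; fluorescent artifacts likely.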
VDR inh: Inhibitors of the vitamin D receptor (VDR): qHTS | Vitamin D3 receptor (Homo sapiens), P11473 | VDR-SRC2-3 peptide fluorescence polarization, 2 h | Potency, µM, without a hit: max response, negative = inhibition, hits mostly inhibitors | 400,000 tested, 0.93% active | AID 504847, 2011
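Fluorescence polarization assay measuring small-molecule disruption of VDR binding to the coregulator peptide SRC2-3. Compounds were pin-transferred (23 nl) into the reagent mix and incubated 2 h at room temperature before reading.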
TDP1 cell noCPT: qHTS for Inhibitors of human tyrosyl-DNA phosphodiesterase 1 (TDP1): qHTS in cells in absence of CPT; DT40 Tdp1-/- hTDP1 cells, no CPT, ATP luminescence, 48 h; Potency, µM (titrated, usually from 46.2 µM), inactives show at the top dose activity change, negative = growth inhibition, most hits filed as inhibitors; 420,000 tested, 15% active; AID 686978, 2013; note: nearly all actives have a fitted effect of over 55% in size
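Readout: luminescence from CellTiter-Glo after 30 min in the dark at RT. Cells: DT40 Tdp1-/- with stable hTDP1, 400/well. Exposure: compounds alone, ≥48 hr, 37 °C.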
TDP1 inh: qHTS Assay for Inhibitors of Tyrosyl-DNA Phosphodiesterase (TDP1); recombinant TDP1, AlphaScreen DNA substrate cleavage; Potency, µM (highest dose often 130 µM), inactives show at the highest dose activity change, negative = inhibition, most hits filed as inhibitors; 350,000 tested, 0.28% active; AID 485290, 2010; note: nearly all actives have a fitted effect of over 40% in size
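AlphaScreen read-out: signal falls as enzyme removes the 3' tyrosine-FITC from a 5'-biotinylated DNA oligo (15 nM, 5 min, RT). Enzyme was E. coli-made recombinant Tdp1 at 1 nM, exposed to compound for 15 min beforehand; beads 10 ug/ml, 10 min.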
Numbers without * were called inactive; ! = a repeat was not active; [ ] = dose if it differs, or a comment. Hits are enriched below; roughly 18% of the tested compounds scored in any of these assays. Calls come from the whole dose curve; as a rule, active = well fitted curve in the direction sought with a large enough effect; inconclusive = small, poorly fitted or top-dose-only effect, or another doubt; inactive = no such curve, though single readings can be large; an effect the other way counts as inactive or inconclusive. % is set by controls: 0 for no effect and ±100 for the full control effect; potency is the fitted concentration of half-maximal effect.

Screening CNC(=S)SCCOc1ccccc1 returned PLK1 PBD inh -8%, TDP1 cell CPT -23%, KAT2A inh 3%, VDR inh -21% and TDP1 cell noCPT -25%.
Screening CCOc1ccc(CNC(=O)C(C)n2ccc3cc(S(=O)(=O)N4CCCC4)ccc32)cc1 (configuration not stated) returned PLK1 PBD inh -2%, TDP1 cell CPT inconclusive, KAT2A inh -16%, VDR inh 8%, TDP1 cell noCPT 21µM* and TDP1 inh 4%.
`COc1ccc(C(=O)C2CCN(CC(=O)Nc3ccc(C)cc3)CC2)cc1` gave PLK1 PBD inh -11%, TDP1 cell CPT -22%, KAT2A inh -9%, VDR inh -17% and TDP1 cell noCPT 29µM*.
CC(C)NC[C@@H](O)COc1ccc(COCCOC(C)C)cc1 was read as TDP1 cell CPT 6%, KAT2A inh -12%[0.501 µM], VDR inh 5%, TDP1 cell noCPT -13% and TDP1 inh -9%[56.1 µM].
For COc1ccc(-n2c(=O)c3sc4ccccc4c3n(Cc3ccccc3C)c2=O)cc1OC the results were TDP1 cell CPT -30%, KAT2A inh -3%, VDR inh 6%, TDP1 cell noCPT -3% and TDP1 inh 1%.
Screening COc1ccc(C=CC(=O)c2c(OC)cc(OC)c(OC)c2O)cc1 returned PLK1 PBD inh -1%, TDP1 cell CPT inconclusive, VDR inh inconclusive and TDP1 cell noCPT inconclusive.
COc1ccc(C(=O)Nc2ccc(C3=NNC(=O)CC3C)cc2NC(=O)c2ccc(OC)cc2)cc1 (configuration not stated) was read as PLK1 PBD inh 1%, TDP1 cell CPT inconclusive, KAT2A inh -13%, VDR inh -12%, TDP1 cell noCPT 23µM* and TDP1 inh 5%.
Screening CN(C(=O)c1cccc(NC(=O)Cc2ccc(NC(=O)C3CCCN(C(=O)C4CCC4)C3)cc2)c1)C1CCCCC1 (configuration not stated) returned PLK1 PBD inh -2%, TDP1 cell CPT 23µM*, VDR inh -3% and TDP1 cell noCPT inconclusive.
`O=C(COC(=O)c1ccccc1Cc1ccccc1)NC1CCS(=O)(=O)C1` (configuration not stated) gave PLK1 PBD inh -10%, TDP1 cell CPT 1%, KAT2A inh -3%, VDR inh -10%, TDP1 cell noCPT -1% and TDP1 inh -3%.
For O=C(CC(=O)c1cc(Cl)ccc1O)c1ccccc1 the results were PLK1 PBD inh -13%, TDP1 cell CPT 2.3µM*, KAT2A inh -16%, VDR inh -2%, TDP1 cell noCPT 4.6µM* and TDP1 inh 7%.
`COc1ccc2[nH]cc(CCNc3cc(-c4ccc(C(=O)N(C)C)cc4)ncn3)c2c1` gave TDP1 cell CPT inconclusive, KAT2A inh -8%, VDR inh -11% and TDP1 cell noCPT -17%.
`CC(=O)c1ccc(NC(=O)CSc2ccc(-c3sc(C)nc3C)nn2)cc1` gave PLK1 PBD inh -8%, TDP1 cell CPT 13µM*, KAT2A inh -20%, VDR inh 11%, TDP1 cell noCPT inconclusive and TDP1 inh 3%.
CN(C)CC/C=C1\c2ccccc2Sc2cc(F)c(Cl)cc21 was read as PLK1 PBD inh 5%, TDP1 cell CPT 16µM*, VDR inh -9% and TDP1 cell noCPT 16µM*.
For Cc1ccc(CNc2ncnc3onc(-c4ccc(F)cc4)c23)cc1 the results were TDP1 cell CPT inconclusive, KAT2A inh -2%, VDR inh 20%, TDP1 cell noCPT inconclusive and TDP1 inh -3%.
`O=c1[nH]c(/C(Cl)=C/c2cccc(F)c2)nc2cc(C(F)(F)F)ccc12` gave PLK1 PBD inh 0%, TDP1 cell CPT inconclusive, KAT2A inh -5%, VDR inh -22%, TDP1 cell noCPT 23µM* and TDP1 inh 3%.
For CCn1cc(C(=O)N2CCN(c3cc(C)ccc3C)CC2)c(=O)c2cc(S(=O)(=O)N3CCCCC3)ccc21 the results were TDP1 cell CPT -5%, KAT2A inh 0%, VDR inh -9%, TDP1 cell noCPT -9% and TDP1 inh 5%.
Screening O=C(Nc1ccccc1N1CCOCC1)c1cc2ccccc2o1 returned PLK1 PBD inh -15%, TDP1 cell CPT 16µM*, KAT2A inh -7%, VDR inh -3%, TDP1 cell noCPT -26% and TDP1 inh 7%.
`O=C(Nc1ccc2c(c1)OCCO2)C(C1CC1)N1CCN(c2ccc(C(F)(F)F)cn2)CC1` (configuration not stated) gave PLK1 PBD inh 1%, TDP1 cell CPT inconclusive and TDP1 cell noCPT inconclusive.
Cc1c(C(=O)NCCO)[n+](=O)c2ccccc2n1[O-] was read as TDP1 cell CPT 6%, KAT2A inh -11%, VDR inh -2%, TDP1 cell noCPT -18% and TDP1 inh 7%.
`COc1cccc(CC(=O)OCC(=O)Nc2c(C)nn(-c3ccccc3)c2C)c1` gave PLK1 PBD inh 2%, TDP1 cell CPT inconclusive, KAT2A inh 1%, VDR inh -10%, TDP1 cell noCPT -17% and TDP1 inh 2%.
For Cc1cc2nc(C3CCCCC3)c(CC(C)(C)C)n2c(C)c1Br the results were PLK1 PBD inh 5%, TDP1 cell CPT inconclusive and TDP1 cell noCPT inconclusive.
`CCOC(=O)/C=c1\s/c(=C\c2ccc(-c3ccccc3)cc2)c(=O)n1CC(=O)NCc1ccc2c(c1)OCO2` gave PLK1 PBD inh 15%, TDP1 cell CPT 9.2µM*, KAT2A inh -5%, VDR inh 7%, TDP1 cell noCPT 9.2µM* and TDP1 inh 1%.
Screening CCN(CC)S(=O)(=O)c1cccc(C(=O)Nc2ccccc2C(=O)Nc2ccc(OC)cc2)c1 returned TDP1 cell CPT 10µM*, KAT2A inh -7%, VDR inh 5%, TDP1 cell noCPT 10µM* and TDP1 inh 3%.
COc1cccc(/C=N/NC(=O)CC2C(=O)NN=C2C)c1O (configuration not stated) was read as PLK1 PBD inh -9%, TDP1 cell CPT inconclusive, KAT2A inh 0%, VDR inh -16%, TDP1 cell noCPT -3% and TDP1 inh 5%.

Assay outcomes as filed in PubChem BioAssay.
